The source of these data is PubChem BioAssay (NCI).

Test systems include DU-145 prostate; K-562 leukemia; MALME-3M melanoma; MDA-MB-231 breast; RXF 393 renal; SF-268 CNS; SF-295 CNS; SF-539 CNS; UACC-257 melanoma; M14 melanoma; HCT-15 colon; HT29 colon; SNB-75 CNS; U251 CNS; PC-3 prostate; SK-MEL-5 melanoma; UACC-62 melanoma; LOX IMVI melanoma; SK-MEL-28 melanoma.
Holding throughout (test): NCI-60 one-dose screen, 48 h (100 = growth as untreated, 0 = no growth, -100 = all killed)
Holding throughout (settings): 10 µM unless noted

Compounds without any hit were thinned out: in the full panel of roughly 83,000, 20% have a hit.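 How to read the values: 0–100, growth inhibition (40 = 60% inhibited); 0, no net growth; -100 to 0, cell death (-40 = 40% of starting cells died; -100 = all dead).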 Unmarked numbers belong to inactive results. Activity calls are given as the source filed them. Rule for the calls: active = growth percent below 10; inactive = the rest.

On to `CC(=O)c1c(C)nc2ccccc2c1/C=C/c1ccc(F)cc1`, for which the growth is 96.1% in the assay on DU-145 prostate; 60.2% in the assay on K-562 leukemia; 123% in the assay on MALME-3M melanoma; 93.8% in the assay on MDA-MB-231 breast; 92.7% in the assay on RXF 393 renal; 90.6% in the assay with SF-268 CNS. In addition, the growth in the assay on SF-295 CNS was 84%; with SF-539 CNS, 90.4%; with UACC-257 melanoma it was 95.2%; with M14 melanoma, 107%; with HCT-15 colon it was 84.8%; in the assay with HT29 colon, 90.7%. Also, the growth is 82.4% with SNB-75 CNS; 86.7% with U251 CNS; 79.1% in the assay with PC-3 prostate; 69.5% in the assay with SK-MEL-5 melanoma; 74.9% in the assay with UACC-62 melanoma; 81.4% with LOX IMVI melanoma. For the same compound, the growth with SK-MEL-28 melanoma was 114%.

In the case of `Cc1ccc(C[P+](c2ccccc2)(c2ccccc2)c2ccccc2)cc1`, the growth with DU-145 prostate was 7.44% (active); in the assay with K-562 leukemia, 2.1% (active); with MALME-3M melanoma, 10.1%; with MDA-MB-231 breast, 18.7%; with RXF 393 renal, 16.6%; in the assay with SF-268 CNS, 15.5%. The growth with SF-295 CNS is 2.31% (active); with SF-539 CNS, 16.3%; in the assay on UACC-257 melanoma, 3.36% (active); with M14 melanoma it was 5.62% (active); in the assay on HCT-15 colon, 82.5%; with HT29 colon, 2.44% (active). Further, the growth was -3.92% (active) with SNB-75 CNS; 7.54% (active) in the assay with U251 CNS; 4.25% (active) in the assay with PC-3 prostate; -66.3% (active) in the assay on SK-MEL-5 melanoma; 6.79% (active) with UACC-62 melanoma; 15.4% in the assay with LOX IMVI melanoma. Further, the growth in the assay with SK-MEL-28 melanoma was 9.82% (active).

With `O=S(=O)(Nc1cc(F)cc(Cl)c1)c1ccc(-c2cnc(C3CC3)o2)cc1`, the growth in the assay on DU-145 prostate was 35.6%; in the assay on K-562 leukemia, 17.1%; with MALME-3M melanoma, 52.1%; in the assay on MDA-MB-231 breast, 42.7%; in the assay with RXF 393 renal it was 14.8%; with SF-268 CNS it was 59.5%. The growth is 22.4% with SF-295 CNS; 5.3% (active) with SF-539 CNS; 62.9% with UACC-257 melanoma; 25.2% in the assay with M14 melanoma; 25.4% with HCT-15 colon; 4.89% (active) in the assay on HT29 colon. In addition, the growth is -22.1% (active) in the assay on SNB-75 CNS; 33.6% in the assay with U251 CNS; 32% in the assay on PC-3 prostate; 19.9% in the assay on SK-MEL-5 melanoma; 35.1% with UACC-62 melanoma; 39.3% in the assay on LOX IMVI melanoma. Further, the growth in the assay on SK-MEL-28 melanoma was 71.3%.

With `COc1cc(OCc2cccc(Br)c2C)cc(OC)c1C=O`, the growth with DU-145 prostate is 91.3%; with K-562 leukemia it was 67%; in the assay with MALME-3M melanoma, 114%; in the assay with MDA-MB-231 breast it was 95.2%; in the assay with RXF 393 renal, 75.1%; in the assay on SF-268 CNS, 91.9%. The growth in the assay with SF-295 CNS is 86.7%; in the assay with SF-539 CNS it was 91.9%; with UACC-257 melanoma it was 83%; in the assay on M14 melanoma, 90.9%; in the assay on HCT-15 colon, 80.6%; in the assay on HT29 colon, 75%. Moreover, the growth with SNB-75 CNS was 90.2%; with U251 CNS, 87%; with PC-3 prostate, 79.6%; with SK-MEL-5 melanoma, 91.9%; in the assay on UACC-62 melanoma, 36.5%; with LOX IMVI melanoma, 90.1%. Besides, the growth in the assay with SK-MEL-28 melanoma is 99.5%.

For `Cc1cccc(/C=C2\CN(C(=O)OC(C)(C)C)C/C(=C\c3cccc(C)c3)C2=O)c1`, the growth in the assay with DU-145 prostate was 106%; in the assay with K-562 leukemia, 5.44% (active); in the assay with MALME-3M melanoma, 90.6%; in the assay with MDA-MB-231 breast, 98.8%; in the assay with RXF 393 renal it was 128%; in the assay on SF-268 CNS it was 94.1%. Further, the growth with SF-295 CNS is 101%; in the assay on SF-539 CNS it was 104%; in the assay on UACC-257 melanoma, 94.7%; in the assay with M14 melanoma, 90.5%; in the assay on HCT-15 colon it was 76.2%; in the assay on HT29 colon, 46.5%. Besides, the growth with SNB-75 CNS is 74.7%; in the assay on U251 CNS, 63.6%; in the assay with PC-3 prostate, 89%; in the assay with SK-MEL-5 melanoma, 101%; in the assay with UACC-62 melanoma, 81.3%; in the assay on LOX IMVI melanoma, 47.1%. Further, in the assay with SK-MEL-28 melanoma, the growth is 104%.

Take `O=C(N(c1ccccc1)c1ccccc1)n1cc(I)c2nc(Cl)nc(Cl)c21`: the growth in the assay on DU-145 prostate is 43.3%; with K-562 leukemia, 20.8%; in the assay with MALME-3M melanoma, 73.4%; with MDA-MB-231 breast it was 67.6%; with RXF 393 renal, 40.1%; in the assay with SF-268 CNS, 34.3%. For the same compound, the growth was 48.2% with SF-295 CNS; 56.8% in the assay with SF-539 CNS; 53.7% in the assay with UACC-257 melanoma; 57.4% in the assay on M14 melanoma; 30.6% in the assay with HCT-15 colon; 29.7% with HT29 colon. Moreover, the growth was 35.1% in the assay on SNB-75 CNS; 24.2% with U251 CNS; 32.1% in the assay on PC-3 prostate; 63.9% with SK-MEL-5 melanoma; 37.2% in the assay with UACC-62 melanoma; 31.1% in the assay with LOX IMVI melanoma. Further, the growth with SK-MEL-28 melanoma was 88.2%.

Regarding `COc1ccc(F)cc1/C=C/C(=O)/C=C(/C=C/c1cc(F)ccc1OC)OB(F)F`, the growth in the assay on DU-145 prostate is 37.9%; in the assay with K-562 leukemia, 7.73% (active); in the assay on MALME-3M melanoma, 5.69% (active); with MDA-MB-231 breast it was 32.5%; in the assay on RXF 393 renal, 18%; in the assay on SF-268 CNS, 80.2%. Further, the growth in the assay with SF-295 CNS was 93.8%; in the assay on SF-539 CNS, 61.1%; in the assay with UACC-257 melanoma, 48.8%; with M14 melanoma it was 9.74% (active); with HCT-15 colon it was 9.21% (active); in the assay with HT29 colon it was 18%. The growth in the assay on SNB-75 CNS is 83.7%; in the assay with U251 CNS, 14%; in the assay on PC-3 prostate, 29%; in the assay on SK-MEL-5 melanoma, 53.6%; in the assay with UACC-62 melanoma it was 14.8%; with LOX IMVI melanoma, 3.94% (active). Further, the growth in the assay with SK-MEL-28 melanoma was 48.1%.

`COC(=O)[C@]1(C)CCC[C@]2(C)[C@H]3C[C@H]4C(C(C)C)=C[C@]3(CC[C@H]21)[C@@H]1C(=O)CC[C@H](OCCC#N)[C@@H]14`: the growth in the assay with DU-145 prostate is 89.2%; in the assay on K-562 leukemia it was 89.9%; in the assay with MALME-3M melanoma it was 85.9%; in the assay on MDA-MB-231 breast it was 73.9%; with RXF 393 renal, 55.5%; in the assay on SF-268 CNS, 74.3%. Also, the growth is 77.7% with SF-295 CNS; 91.7% in the assay on SF-539 CNS; 99.1% with UACC-257 melanoma; 82.5% with M14 melanoma; 84.9% in the assay on HCT-15 colon; 69.6% in the assay on HT29 colon. Besides, the growth with SNB-75 CNS is 87.6%; in the assay on U251 CNS it was 77.6%; in the assay on PC-3 prostate, 34.5%; in the assay on SK-MEL-5 melanoma, 79.4%; in the assay on UACC-62 melanoma it was 69.3%; in the assay on SK-MEL-28 melanoma it was 101%.
